# In publication PMC7862700, “An all-to-all approach to the identification of sequence-specific readers for epigenetic DNA modifications on cytosine”:
# Experiments:
# Experiment in all cases: DAPPL (digital affinity profiling via proximity ligation, sequencing); 10 mM Tris-HCl pH 7.5, 50 mM NaCl, 1 mM DTT, 4% glycerol, room temperature, 30 min; GST-TFs on glutathione beads, 16-mer random dsDNA library, 0.1% formaldehyde crosslink after washing; high values mean tight binding
# FLI1 = target: T1, FLI1 (Homo sapiens, UniProt Q01543 1-452); details: protein: recombinant; tags: N-terminal GST; dsDNA, one strand shown
# T1 sequence: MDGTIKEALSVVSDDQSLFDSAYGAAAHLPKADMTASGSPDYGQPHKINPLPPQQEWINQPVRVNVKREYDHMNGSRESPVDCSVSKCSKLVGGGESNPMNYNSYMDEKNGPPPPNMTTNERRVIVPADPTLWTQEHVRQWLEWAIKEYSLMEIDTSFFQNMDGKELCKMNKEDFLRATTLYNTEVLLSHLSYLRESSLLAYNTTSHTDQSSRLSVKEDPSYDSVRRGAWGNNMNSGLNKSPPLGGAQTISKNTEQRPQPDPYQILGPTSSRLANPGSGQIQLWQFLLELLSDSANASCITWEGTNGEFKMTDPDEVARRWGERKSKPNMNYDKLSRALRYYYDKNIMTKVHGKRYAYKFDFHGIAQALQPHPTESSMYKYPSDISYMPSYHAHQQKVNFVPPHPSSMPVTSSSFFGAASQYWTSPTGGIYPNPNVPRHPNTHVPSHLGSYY
# How it was run: (§1)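 Sequencing on an Illumina NextSeq500 followed washing, crosslinking with 0.1% formaldehyde, proximity ligation (BsaI/T4 ligase, 1 h, 37 °C) and PCR amplification of pools that had been incubated for 30 min at room temperature with 200 nmole of a random double-stranded 16-mer DNA library in Tris/NaCl/DTT/glycerol buffer. Each pool held DNA-barcoded human transcription factors, expressed in yeast as GST fusions and captured on glutathione beads, plus a tag-only sample. Binding signal is a hexamer's read frequency for a factor divided by its frequency in the tag-only sample.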
# ELK1 = target: T2, ELK1 (Homo sapiens, UniProt P19419 1-428); details: protein: recombinant; tags: N-terminal GST; dsDNA, one strand shown
# T2 sequence: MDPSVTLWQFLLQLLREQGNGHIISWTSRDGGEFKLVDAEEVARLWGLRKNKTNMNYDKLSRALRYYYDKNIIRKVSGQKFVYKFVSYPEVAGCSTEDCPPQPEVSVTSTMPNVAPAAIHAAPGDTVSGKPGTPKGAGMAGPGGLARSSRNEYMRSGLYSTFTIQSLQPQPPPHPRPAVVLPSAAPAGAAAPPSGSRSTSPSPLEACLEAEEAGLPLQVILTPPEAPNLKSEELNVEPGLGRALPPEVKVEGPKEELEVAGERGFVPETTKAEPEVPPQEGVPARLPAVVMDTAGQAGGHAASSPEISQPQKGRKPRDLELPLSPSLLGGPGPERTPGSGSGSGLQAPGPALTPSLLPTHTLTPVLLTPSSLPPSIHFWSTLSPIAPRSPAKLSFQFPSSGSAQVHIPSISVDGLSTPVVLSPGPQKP
# How it was run: as §1
# GABPA = target: T3, GABPA (Homo sapiens, UniProt Q06546 1-454); details: protein: recombinant; tags: N-terminal GST; dsDNA, one strand shown
# T3 sequence: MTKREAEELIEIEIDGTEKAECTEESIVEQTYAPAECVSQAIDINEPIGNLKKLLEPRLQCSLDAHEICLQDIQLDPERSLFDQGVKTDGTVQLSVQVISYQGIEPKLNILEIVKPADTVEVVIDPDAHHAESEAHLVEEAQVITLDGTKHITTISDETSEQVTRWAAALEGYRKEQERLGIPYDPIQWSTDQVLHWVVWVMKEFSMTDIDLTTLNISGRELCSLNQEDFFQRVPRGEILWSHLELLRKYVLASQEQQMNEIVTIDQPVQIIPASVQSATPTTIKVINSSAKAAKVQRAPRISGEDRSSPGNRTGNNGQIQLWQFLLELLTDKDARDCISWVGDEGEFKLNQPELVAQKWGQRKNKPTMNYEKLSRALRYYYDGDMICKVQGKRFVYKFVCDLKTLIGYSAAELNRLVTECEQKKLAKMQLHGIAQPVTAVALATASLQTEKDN
# How it was run: as §1
# ERG = target: T4, ERG (Homo sapiens, UniProt P11308 1-479); details: protein: recombinant; tags: N-terminal GST; dsDNA, one strand shown
# T4 sequence: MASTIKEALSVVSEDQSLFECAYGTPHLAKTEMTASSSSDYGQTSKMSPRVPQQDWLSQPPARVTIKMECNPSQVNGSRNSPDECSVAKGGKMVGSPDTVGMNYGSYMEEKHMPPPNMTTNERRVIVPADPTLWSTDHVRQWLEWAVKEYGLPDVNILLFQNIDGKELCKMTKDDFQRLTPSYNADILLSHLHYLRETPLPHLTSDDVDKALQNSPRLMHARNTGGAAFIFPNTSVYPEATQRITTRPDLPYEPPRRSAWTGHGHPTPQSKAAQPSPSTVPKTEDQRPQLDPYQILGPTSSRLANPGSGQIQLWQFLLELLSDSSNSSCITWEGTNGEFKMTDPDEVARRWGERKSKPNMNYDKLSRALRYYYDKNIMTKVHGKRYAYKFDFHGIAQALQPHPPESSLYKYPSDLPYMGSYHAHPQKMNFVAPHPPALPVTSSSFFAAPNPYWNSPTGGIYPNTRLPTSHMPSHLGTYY
# How it was run: as §1
# ELF1 = ELF1 (Homo sapiens, UniProt P32519 1-619); details: protein: recombinant; tags: N-terminal GST; dsDNA, one strand shown
# How it was run: as §1
# EHF = target: T5, EHF (Homo sapiens, UniProt Q9NZC4 1-300); details: protein: recombinant; tags: N-terminal GST; dsDNA, one strand shown
# T5 sequence: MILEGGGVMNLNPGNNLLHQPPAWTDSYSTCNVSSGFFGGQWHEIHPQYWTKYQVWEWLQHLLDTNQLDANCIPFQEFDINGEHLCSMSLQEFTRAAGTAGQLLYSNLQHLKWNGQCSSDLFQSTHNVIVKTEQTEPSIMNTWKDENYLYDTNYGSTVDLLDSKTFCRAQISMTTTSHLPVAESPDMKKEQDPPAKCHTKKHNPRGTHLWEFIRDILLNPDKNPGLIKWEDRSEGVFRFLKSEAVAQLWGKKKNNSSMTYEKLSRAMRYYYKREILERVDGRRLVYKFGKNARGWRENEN
# How it was run: as §1
# SPI1 = SPI1 (Homo sapiens, UniProt P17947 1-270); details: protein: recombinant; tags: N-terminal GST; dsDNA, one strand shown
# How it was run: as §1
# SPIB = SPIB (Homo sapiens, UniProt Q01892 1-262); details: protein: recombinant; tags: N-terminal GST; dsDNA, one strand shown
# How it was run: as §1
# ELK3 = target: T6, ELK3 (Homo sapiens, UniProt P41970 1-407); details: protein: recombinant; tags: N-terminal GST; dsDNA, one strand shown
# T6 sequence: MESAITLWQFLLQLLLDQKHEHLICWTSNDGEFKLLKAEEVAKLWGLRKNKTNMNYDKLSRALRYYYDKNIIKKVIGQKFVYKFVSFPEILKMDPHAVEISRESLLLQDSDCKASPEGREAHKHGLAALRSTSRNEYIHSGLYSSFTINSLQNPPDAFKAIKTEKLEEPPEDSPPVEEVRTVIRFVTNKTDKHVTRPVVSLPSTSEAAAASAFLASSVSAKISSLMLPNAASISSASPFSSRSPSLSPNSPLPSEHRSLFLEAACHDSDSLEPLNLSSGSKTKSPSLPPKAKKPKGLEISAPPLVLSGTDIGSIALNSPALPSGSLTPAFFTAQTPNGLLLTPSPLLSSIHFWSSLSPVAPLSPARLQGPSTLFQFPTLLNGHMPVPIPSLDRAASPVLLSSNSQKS
# How it was run: as §1
# FEV = target: T7, FEV (Homo sapiens, UniProt Q99581 1-238); details: protein: recombinant; tags: N-terminal GST; dsDNA, one strand shown
# T7 sequence: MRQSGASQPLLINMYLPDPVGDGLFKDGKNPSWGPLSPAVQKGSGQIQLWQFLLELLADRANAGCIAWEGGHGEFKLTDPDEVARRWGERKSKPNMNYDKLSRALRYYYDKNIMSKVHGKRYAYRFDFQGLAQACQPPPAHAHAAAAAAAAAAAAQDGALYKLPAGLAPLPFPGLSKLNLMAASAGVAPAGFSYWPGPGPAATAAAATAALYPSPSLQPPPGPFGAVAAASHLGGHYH
# How it was run: as §1
# ETV5 = ETV5 (Homo sapiens, UniProt P41161 1-510); details: protein: recombinant; tags: N-terminal GST; dsDNA, one strand shown
# How it was run: as §1
# HSF1 = HSF1 (Homo sapiens, UniProt Q00613 1-529); details: protein: recombinant; tags: N-terminal GST; chain copies: 3; dsDNA, one strand shown
# How it was run: as §1
# SPIC = target: T8, SPIC (Homo sapiens, UniProt Q8N5J4 1-248); details: protein: recombinant; tags: N-terminal GST; dsDNA, one strand shown
# T8 sequence: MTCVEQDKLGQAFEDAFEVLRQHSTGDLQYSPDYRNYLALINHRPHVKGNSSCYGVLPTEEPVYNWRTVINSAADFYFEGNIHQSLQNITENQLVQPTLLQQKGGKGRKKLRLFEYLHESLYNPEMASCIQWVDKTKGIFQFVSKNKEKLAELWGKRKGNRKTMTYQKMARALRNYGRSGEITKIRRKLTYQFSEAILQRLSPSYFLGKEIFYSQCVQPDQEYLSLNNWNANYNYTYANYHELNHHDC
# How it was run: as §1
# ELF4 = ELF4 (Homo sapiens, UniProt Q99607 1-663); details: protein: recombinant; tags: N-terminal GST; dsDNA, one strand shown
# How it was run: as §1
# ELK4 = target: T9, ELK4 (Homo sapiens, UniProt P28324-2 1-405); details: protein: recombinant; tags: N-terminal GST; dsDNA, one strand shown
# T9 sequence: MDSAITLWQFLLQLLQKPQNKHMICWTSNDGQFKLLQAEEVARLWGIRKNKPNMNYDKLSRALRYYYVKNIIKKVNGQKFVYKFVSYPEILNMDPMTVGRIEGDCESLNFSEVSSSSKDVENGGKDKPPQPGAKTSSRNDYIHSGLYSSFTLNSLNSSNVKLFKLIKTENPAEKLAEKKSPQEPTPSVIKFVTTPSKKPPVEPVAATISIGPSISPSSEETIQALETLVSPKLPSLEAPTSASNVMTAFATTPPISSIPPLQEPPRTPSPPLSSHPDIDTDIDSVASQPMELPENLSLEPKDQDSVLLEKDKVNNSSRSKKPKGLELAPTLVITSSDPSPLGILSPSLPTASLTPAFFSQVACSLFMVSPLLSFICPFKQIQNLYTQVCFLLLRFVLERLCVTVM
# How it was run: as §1
# ETV2 = target: T10, ETV2 (Homo sapiens, UniProt O00321 1-342); details: protein: recombinant; tags: N-terminal GST; dsDNA, one strand shown
# T10 sequence: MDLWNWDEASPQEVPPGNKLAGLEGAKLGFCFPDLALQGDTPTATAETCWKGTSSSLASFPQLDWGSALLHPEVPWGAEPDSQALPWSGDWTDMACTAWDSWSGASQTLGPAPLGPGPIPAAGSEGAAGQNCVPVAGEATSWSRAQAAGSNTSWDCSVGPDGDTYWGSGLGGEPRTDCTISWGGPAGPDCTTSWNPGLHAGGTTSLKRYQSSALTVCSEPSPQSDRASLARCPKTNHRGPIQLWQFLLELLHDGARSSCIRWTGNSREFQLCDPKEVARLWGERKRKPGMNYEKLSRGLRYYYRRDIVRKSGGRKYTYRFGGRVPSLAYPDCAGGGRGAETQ
# How it was run: as §1
# ELF3 = target: T11, ELF3 (Homo sapiens, UniProt P78545 1-371); details: protein: recombinant; tags: N-terminal GST; dsDNA, one strand shown
# T11 sequence: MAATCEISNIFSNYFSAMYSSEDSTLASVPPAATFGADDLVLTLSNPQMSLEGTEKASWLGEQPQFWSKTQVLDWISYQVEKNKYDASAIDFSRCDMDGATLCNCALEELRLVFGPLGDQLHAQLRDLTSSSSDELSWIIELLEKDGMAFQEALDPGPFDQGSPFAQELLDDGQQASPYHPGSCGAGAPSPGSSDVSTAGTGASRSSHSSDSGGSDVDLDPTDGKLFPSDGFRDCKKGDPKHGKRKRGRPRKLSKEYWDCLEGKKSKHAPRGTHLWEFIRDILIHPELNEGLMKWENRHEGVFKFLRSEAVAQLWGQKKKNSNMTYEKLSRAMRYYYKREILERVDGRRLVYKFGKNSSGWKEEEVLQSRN
# How it was run: as §1
# CRX = CRX (Homo sapiens, UniProt O43186 1-299); details: protein: recombinant; tags: N-terminal GST; dsDNA, one strand shown
# How it was run: as §1
# ETV1 = ETV1 (Homo sapiens, UniProt P50549 1-477); details: protein: recombinant; tags: N-terminal GST; dsDNA, one strand shown
# How it was run: as §1
# Chain of SPIB (Q01892 whole entry): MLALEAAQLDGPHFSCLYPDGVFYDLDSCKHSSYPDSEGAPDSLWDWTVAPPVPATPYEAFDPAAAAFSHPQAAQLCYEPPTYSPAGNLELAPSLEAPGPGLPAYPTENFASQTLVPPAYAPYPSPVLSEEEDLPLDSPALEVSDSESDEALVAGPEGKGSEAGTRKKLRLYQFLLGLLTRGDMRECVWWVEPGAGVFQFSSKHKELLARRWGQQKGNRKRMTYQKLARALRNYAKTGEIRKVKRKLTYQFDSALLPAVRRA
# Chain of CRX (O43186 whole entry): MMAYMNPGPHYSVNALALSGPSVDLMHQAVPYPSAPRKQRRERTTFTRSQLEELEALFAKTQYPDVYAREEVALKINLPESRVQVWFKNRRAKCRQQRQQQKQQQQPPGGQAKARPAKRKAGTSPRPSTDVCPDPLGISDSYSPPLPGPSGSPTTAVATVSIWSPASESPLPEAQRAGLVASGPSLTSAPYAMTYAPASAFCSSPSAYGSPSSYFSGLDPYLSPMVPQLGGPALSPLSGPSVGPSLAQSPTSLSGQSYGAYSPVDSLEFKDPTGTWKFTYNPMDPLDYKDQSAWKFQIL
# Chain of ELF1 (P32519 whole entry): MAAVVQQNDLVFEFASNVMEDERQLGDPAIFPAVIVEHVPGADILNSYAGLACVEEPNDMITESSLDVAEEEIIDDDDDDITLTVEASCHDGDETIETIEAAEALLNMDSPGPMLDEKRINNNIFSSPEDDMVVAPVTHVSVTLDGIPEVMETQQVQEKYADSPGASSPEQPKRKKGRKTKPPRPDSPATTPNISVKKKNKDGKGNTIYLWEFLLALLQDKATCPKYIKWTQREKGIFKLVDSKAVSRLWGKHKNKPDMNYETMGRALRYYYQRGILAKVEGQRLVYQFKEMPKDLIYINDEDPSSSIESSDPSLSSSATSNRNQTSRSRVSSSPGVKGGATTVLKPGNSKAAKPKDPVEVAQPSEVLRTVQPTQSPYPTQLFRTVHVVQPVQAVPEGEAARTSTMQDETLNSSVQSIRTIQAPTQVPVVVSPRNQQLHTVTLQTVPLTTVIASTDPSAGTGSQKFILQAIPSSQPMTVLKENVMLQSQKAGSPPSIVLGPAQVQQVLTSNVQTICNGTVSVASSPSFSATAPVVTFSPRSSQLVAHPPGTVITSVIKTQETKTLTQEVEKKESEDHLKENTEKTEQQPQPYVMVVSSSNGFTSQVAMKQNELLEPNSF
# Chain of HSF1 (Q00613 whole entry): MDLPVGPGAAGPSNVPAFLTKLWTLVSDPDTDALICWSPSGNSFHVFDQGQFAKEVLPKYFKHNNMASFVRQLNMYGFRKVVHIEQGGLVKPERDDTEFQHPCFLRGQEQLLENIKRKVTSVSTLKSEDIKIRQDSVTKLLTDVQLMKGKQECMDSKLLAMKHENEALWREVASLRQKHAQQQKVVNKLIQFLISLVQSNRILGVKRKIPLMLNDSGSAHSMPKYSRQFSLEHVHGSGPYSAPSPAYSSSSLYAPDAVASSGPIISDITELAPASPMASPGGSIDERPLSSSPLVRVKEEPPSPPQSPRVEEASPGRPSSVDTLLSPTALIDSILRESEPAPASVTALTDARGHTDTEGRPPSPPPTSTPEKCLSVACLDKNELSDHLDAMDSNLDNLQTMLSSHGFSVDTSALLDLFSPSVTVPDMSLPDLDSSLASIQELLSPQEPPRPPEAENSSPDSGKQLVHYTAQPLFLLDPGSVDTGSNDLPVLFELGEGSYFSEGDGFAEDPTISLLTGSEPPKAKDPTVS
# Chain of ETV1 (P50549 whole entry): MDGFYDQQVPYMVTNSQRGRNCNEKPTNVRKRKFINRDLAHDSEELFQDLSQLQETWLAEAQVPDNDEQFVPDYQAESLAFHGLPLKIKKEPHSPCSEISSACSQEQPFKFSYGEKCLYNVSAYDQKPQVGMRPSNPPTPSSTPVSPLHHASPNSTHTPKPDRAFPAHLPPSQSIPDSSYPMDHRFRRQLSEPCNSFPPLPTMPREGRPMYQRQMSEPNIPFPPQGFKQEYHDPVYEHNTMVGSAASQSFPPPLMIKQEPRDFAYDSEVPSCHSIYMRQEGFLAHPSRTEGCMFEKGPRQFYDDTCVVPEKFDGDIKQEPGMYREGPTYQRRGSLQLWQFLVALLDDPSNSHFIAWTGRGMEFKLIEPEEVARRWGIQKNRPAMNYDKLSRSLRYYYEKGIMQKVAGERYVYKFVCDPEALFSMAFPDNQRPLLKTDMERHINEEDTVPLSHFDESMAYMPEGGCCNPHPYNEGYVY
# Chain of ETV5 (P41161 whole entry): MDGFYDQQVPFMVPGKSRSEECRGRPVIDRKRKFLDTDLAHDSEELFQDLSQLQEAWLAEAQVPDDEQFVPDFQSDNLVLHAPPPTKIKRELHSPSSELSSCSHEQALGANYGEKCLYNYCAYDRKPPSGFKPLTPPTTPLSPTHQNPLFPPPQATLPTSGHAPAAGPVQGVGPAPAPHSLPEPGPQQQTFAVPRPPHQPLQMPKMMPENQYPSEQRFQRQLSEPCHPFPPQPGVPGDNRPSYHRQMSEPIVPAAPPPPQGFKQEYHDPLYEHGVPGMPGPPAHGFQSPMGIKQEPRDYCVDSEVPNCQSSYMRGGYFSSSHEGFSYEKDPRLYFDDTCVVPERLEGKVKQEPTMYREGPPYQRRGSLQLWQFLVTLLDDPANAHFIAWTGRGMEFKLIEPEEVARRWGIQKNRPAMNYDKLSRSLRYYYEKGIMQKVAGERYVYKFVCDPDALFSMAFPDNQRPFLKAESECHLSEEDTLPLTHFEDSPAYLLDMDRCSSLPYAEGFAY
# Chain of ELF4 (Q99607 whole entry): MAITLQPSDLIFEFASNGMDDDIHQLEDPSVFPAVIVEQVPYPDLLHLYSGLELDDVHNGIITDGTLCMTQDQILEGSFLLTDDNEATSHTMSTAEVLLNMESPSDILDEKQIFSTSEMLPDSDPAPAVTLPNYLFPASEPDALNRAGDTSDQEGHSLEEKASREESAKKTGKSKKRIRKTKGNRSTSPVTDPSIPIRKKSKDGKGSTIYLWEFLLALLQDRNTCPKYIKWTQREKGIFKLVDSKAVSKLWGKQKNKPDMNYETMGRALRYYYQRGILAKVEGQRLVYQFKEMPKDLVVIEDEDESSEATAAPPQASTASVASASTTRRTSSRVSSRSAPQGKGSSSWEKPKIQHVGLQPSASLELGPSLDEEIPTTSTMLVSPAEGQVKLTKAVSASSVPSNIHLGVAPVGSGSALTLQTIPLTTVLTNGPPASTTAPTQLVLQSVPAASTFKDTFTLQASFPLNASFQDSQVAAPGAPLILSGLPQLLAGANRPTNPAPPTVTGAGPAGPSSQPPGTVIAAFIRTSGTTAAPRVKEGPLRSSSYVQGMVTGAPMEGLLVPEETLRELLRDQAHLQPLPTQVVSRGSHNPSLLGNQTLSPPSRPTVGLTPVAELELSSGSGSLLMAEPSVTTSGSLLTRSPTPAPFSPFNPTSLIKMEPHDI
sequence,measurement,setting,value
TTGTTC,binding signal,FLI1,"1.5 fold enrichment (6-mer frequency, TF over GST control)"
same,binding signal,ELK1,"1.41 fold enrichment (6-mer frequency, TF over GST control)"
same,binding signal,GABPA,"1.53 fold enrichment (6-mer frequency, TF over GST control)"
same,binding signal,ERG,"1.34 fold enrichment (6-mer frequency, TF over GST control)"
same,binding signal,ELF1,"1.44 fold enrichment (6-mer frequency, TF over GST control)"
same,binding signal,EHF,"1.64 fold enrichment (6-mer frequency, TF over GST control)"
same,binding signal,SPI1,"1.51 fold enrichment (6-mer frequency, TF over GST control)"
same,binding signal,SPIB,"1.57 fold enrichment (6-mer frequency, TF over GST control)"
same,binding signal,ELK3,"1.39 fold enrichment (6-mer frequency, TF over GST control)"
same,binding signal,FEV,"1.43 fold enrichment (6-mer frequency, TF over GST control)"
same,binding signal,ETV5,"1.48 fold enrichment (6-mer frequency, TF over GST control)"
same,binding signal,HSF1,"1.89 fold enrichment (6-mer frequency, TF over GST control)"
same,binding signal,SPIC,"1.48 fold enrichment (6-mer frequency, TF over GST control)"
same,binding signal,ELF4,"1.37 fold enrichment (6-mer frequency, TF over GST control)"
same,binding signal,ELK4,"1.48 fold enrichment (6-mer frequency, TF over GST control)"
same,binding signal,ETV2,"1.48 fold enrichment (6-mer frequency, TF over GST control)"
same,binding signal,ELF3,"1.33 fold enrichment (6-mer frequency, TF over GST control)"
same,binding signal,CRX,"1.43 fold enrichment (6-mer frequency, TF over GST control)"
same,binding signal,ETV1,"1.49 fold enrichment (6-mer frequency, TF over GST control)"
